Assay results as given in PubChem BioAssay (NCI).
The panel holds about 83,000 compounds, 20% with a hit somewhere; the sample as a whole holds those more often.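 96-well plates, one dose, 48 hours. Percent growth reported; active if below 10.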 Activity calls are given as the source filed them.

How the values were obtained:
Assay in all cases: NCI-60 one-dose screen, 48 h (100 = growth as untreated, 0 = no growth, -100 = all killed)
Conditions in all cases: 10 µM unless noted
HCT-15 colon = system: HCT-15 colon
HT29 colon = system: HT29 colon
SNB-75 CNS = system: SNB-75 CNS
SNB-19 CNS = system: SNB-19 CNS
U251 CNS = system: U251 CNS
PC-3 prostate = system: PC-3 prostate
SK-MEL-5 melanoma = system: SK-MEL-5 melanoma
UACC-62 melanoma = system: UACC-62 melanoma
LOX IMVI melanoma = system: LOX IMVI melanoma
SK-MEL-28 melanoma = system: SK-MEL-28 melanoma

Measured: growth

CN(C)CCCNC(=O)c1cncnc1Nc1ccc2c(ccn2Cc2cccc(F)c2)c1
inactive: HCT-15 colon 63.2% | HT29 colon 39.1% | SNB-75 CNS 78% | SNB-19 CNS 92.5% | U251 CNS 68.9% | PC-3 prostate 86% | SK-MEL-5 melanoma 91.4% | UACC-62 melanoma 100% | LOX IMVI melanoma 76.7% | SK-MEL-28 melanoma 89.6%

CCOc1ncc([N+](=O)[O-])c(OCC)n1
inactive: HCT-15 colon 104% | HT29 colon 121% | SNB-75 CNS 97% | SNB-19 CNS 104% | U251 CNS 109% | PC-3 prostate 88.1% | SK-MEL-5 melanoma 99.9% | UACC-62 melanoma 95.9% | LOX IMVI melanoma 101% | SK-MEL-28 melanoma 105%

Cc1c2cnccc2c(C)c2c1c1cc(CO)ccc1n2C
active: HCT-15 colon -10.9% | HT29 colon -16.3% | SNB-75 CNS -45.1% | SNB-19 CNS -22.2% | U251 CNS -38.1% | PC-3 prostate -9.48% | SK-MEL-5 melanoma -96.8% | UACC-62 melanoma -74.7% | LOX IMVI melanoma -63.5% | SK-MEL-28 melanoma -69.5%

C[C@H]1[C@H](C)CC[C@]2(C(=O)NCCNCCN)CC[C@]3(C)C(=CC[C@@H]4[C@@]5(C)CCC(=O)C(C)(C)[C@@H]5CC[C@]43C)[C@H]12
inactive: HCT-15 colon 13.1% | SNB-75 CNS 65% | SNB-19 CNS 71.6% | PC-3 prostate 38.5% | SK-MEL-5 melanoma 85.3% | UACC-62 melanoma 77.5% | SK-MEL-28 melanoma 81.5%
active: HT29 colon 4.06% | U251 CNS -28.6% | LOX IMVI melanoma -76.7%

C=C(C)[C@@H]1CC[C@]2(CO)CC[C@]3(C)[C@H](CC[C@@H]4[C@@](C)(CCCN)[C@H](C(=C)C)CC[C@]43C)[C@@H]12
active: HCT-15 colon -81.7% | HT29 colon -54.4% | SNB-75 CNS -91.9% | SNB-19 CNS 1.21% | U251 CNS -88.6% | PC-3 prostate 0.447% | SK-MEL-5 melanoma -87.5% | UACC-62 melanoma -88.6% | LOX IMVI melanoma -97.8% | SK-MEL-28 melanoma -98.3%

O=C(O)CCCCCCCCCCN1C(=O)/C(=C2/C(=O)N(CC(=O)O)c3ccc(Br)cc32)SC1=S
inactive: HCT-15 colon 44.2% | HT29 colon 100% | SNB-75 CNS 92.5% | SNB-19 CNS 99.9% | U251 CNS 72% | PC-3 prostate 74.8% | SK-MEL-5 melanoma 81.2% | UACC-62 melanoma 80.3% | LOX IMVI melanoma 78.2% | SK-MEL-28 melanoma 104%

COc1ccc(C2CC(n3ccnc3)c3cc(OC)c(OC)c(OC)c32)cc1O (stereo not given)
inactive: HCT-15 colon 59.9% | HT29 colon 102% | SNB-75 CNS 90.2% | SNB-19 CNS 93.7% | U251 CNS 80.4% | PC-3 prostate 60.7% | SK-MEL-5 melanoma 53.1% | UACC-62 melanoma 65.5% | LOX IMVI melanoma 86.4% | SK-MEL-28 melanoma 78.3%

COc1ccc(C/C(C)=C(\c2ccc(Cl)cc2)c2ccc(OCCN3CCCC3)cc2)cc1
inactive: HCT-15 colon 40.2% | HT29 colon 19.6% | SNB-75 CNS 88.5% | SNB-19 CNS 92.1% | U251 CNS 61.1% | PC-3 prostate 77.8% | SK-MEL-5 melanoma 89.7% | UACC-62 melanoma 90.8% | LOX IMVI melanoma 82.9% | SK-MEL-28 melanoma 91.4%

CC1(/C=C/c2ccc(-c3ccccc3)cc2)CCn2cnc3ncnc(c32)N1O (stereo not given)
active: SK-MEL-5 melanoma -6.47% | UACC-62 melanoma 0.915% | LOX IMVI melanoma 9.21%
inactive: HCT-15 colon 21.5% | HT29 colon 30% | SNB-75 CNS 36.3% | SNB-19 CNS 26.7% | U251 CNS 24.7% | PC-3 prostate 42.4% | SK-MEL-28 melanoma 29.7%

Cc1cccc(NC(=O)N/C(N)=N/c2nc3ccccc3s2)c1
inactive: HCT-15 colon 23% | HT29 colon 11.3% | SNB-19 CNS 42.3% | U251 CNS 28.9% | PC-3 prostate 34.2% | SK-MEL-5 melanoma 23.7% | UACC-62 melanoma 33.5% | LOX IMVI melanoma 34.4% | SK-MEL-28 melanoma 63%
active: SNB-75 CNS 4.63%

Cc1nc([P+](c2ccccc2)(c2ccccc2)c2ccccc2)c(N2CCCCC2)o1
inactive: HCT-15 colon 103% | HT29 colon 14.1% | SNB-75 CNS 37.9% | SNB-19 CNS 18.7% | U251 CNS 16.6% | PC-3 prostate 15.3% | UACC-62 melanoma 25.3% | LOX IMVI melanoma 24.5% | SK-MEL-28 melanoma 34.3%
active: SK-MEL-5 melanoma -32.3%

COc1ccc(Oc2ccc(/C=C/C(=O)c3ccc(OC)c(OC)c3)cc2)cc1
inactive: HCT-15 colon 61.5% | HT29 colon 86% | SNB-75 CNS 72.5% | SNB-19 CNS 85.8% | U251 CNS 68.9% | PC-3 prostate 81.6% | SK-MEL-5 melanoma 75.3% | UACC-62 melanoma 67.5% | LOX IMVI melanoma 53.7% | SK-MEL-28 melanoma 93.7%

CCOC(=O)c1c(C)nc2ccccc2c1/C=C/c1ccc(F)cc1
inactive: HCT-15 colon 68.1% | HT29 colon 75.5% | SNB-75 CNS 86.5% | SNB-19 CNS 76.9% | U251 CNS 75.5% | PC-3 prostate 67.3% | SK-MEL-5 melanoma 16.7% | UACC-62 melanoma 49.7% | LOX IMVI melanoma 74.1% | SK-MEL-28 melanoma 101%

COc1ccc(OC)c(Nc2nnc(-c3cc(OC)c(OC)c(OC)c3)o2)c1
inactive: HCT-15 colon 99% | HT29 colon 86.8% | SNB-75 CNS 101% | SNB-19 CNS 96.7% | U251 CNS 105% | PC-3 prostate 98.6% | SK-MEL-5 melanoma 93.9% | UACC-62 melanoma 87.8% | LOX IMVI melanoma 97.9% | SK-MEL-28 melanoma 102%

CC[C@@H](C(=O)[C@@H](C)[C@@H](O)[C@H](C)[C@@H]1O[C@@H]([C@@H](CC)C(=O)ONC(=O)c2ccccc2O)CC[C@@H]1C)C1O[C@]2(C=CC(=O)[C@]3(CC[C@@](C)([C@H]4CC[C@](O)(CC)[C@H](C)O4)O3)O2)[C@H](C)C[C@@H]1C (stereo not given in full)
inactive: HCT-15 colon 44.5% | HT29 colon 33.9% | SNB-75 CNS 64.3% | SNB-19 CNS 48.4% | U251 CNS 32.1% | PC-3 prostate 31.3% | SK-MEL-5 melanoma 11% | UACC-62 melanoma 63.3% | LOX IMVI melanoma 45.4% | SK-MEL-28 melanoma 73.3%

COc1ccc(/C=C(\C(=O)NCc2cccnc2)S(=O)(=O)c2ccccc2)cc1OC
inactive: HCT-15 colon 28.3% | SNB-75 CNS 54.2% | SNB-19 CNS 38.4% | U251 CNS 32.2% | PC-3 prostate 36.5% | SK-MEL-5 melanoma 64.6% | UACC-62 melanoma 34.9% | SK-MEL-28 melanoma 34.6%
active: HT29 colon 9.86% | LOX IMVI melanoma 4.04%

COc1ccc(C2CC(c3ccccc3)=NN2C(=O)c2cc(OC)c(OC)c(OC)c2)cc1O (stereo not given)
inactive: HCT-15 colon 16.2% | HT29 colon 36% | SNB-75 CNS 34.7% | SNB-19 CNS 47.3% | U251 CNS 20.6% | PC-3 prostate 22.5% | SK-MEL-5 melanoma 22.4% | UACC-62 melanoma 25.9% | LOX IMVI melanoma 42.9% | SK-MEL-28 melanoma 64.9%

C=C1SC(=Nc2ccccc2Cl)N(C(=O)c2sc3ccccc3c2Cl)C1(C)C
inactive: HCT-15 colon 81.4% | HT29 colon 61.6% | SNB-75 CNS 42.6% | SNB-19 CNS 42.9% | U251 CNS 49.2% | PC-3 prostate 30.7% | SK-MEL-5 melanoma 66.7% | UACC-62 melanoma 60% | LOX IMVI melanoma 77.3% | SK-MEL-28 melanoma 113%

CCOc1ccc(NC(=O)Nc2ccc(OCC)cc2)cc1
inactive: HCT-15 colon 106% | HT29 colon 107% | SNB-75 CNS 106% | SNB-19 CNS 107% | U251 CNS 99.8% | PC-3 prostate 100% | SK-MEL-5 melanoma 104% | UACC-62 melanoma 105% | LOX IMVI melanoma 98.3% | SK-MEL-28 melanoma 101%

COc1cc2c(cc1-c1c(C)noc1C)ncc1nc(CN3CCOCC3)n([C@H](C)COC(F)F)c12
active: SNB-75 CNS 3.11%
inactive: HCT-15 colon 23% | HT29 colon 12.1% | SNB-19 CNS 45.1% | U251 CNS 61.3% | PC-3 prostate 32.3% | SK-MEL-5 melanoma 19.8% | UACC-62 melanoma 17.4% | LOX IMVI melanoma 12.1% | SK-MEL-28 melanoma 59.3%

O=C(N/N=C/c1ccc(Cl)cc1)c1ccc(NC(=O)c2ccccn2)cc1
active: SNB-75 CNS -16%
inactive: HCT-15 colon 62.8% | HT29 colon 71.8% | SNB-19 CNS 64.9% | U251 CNS 18.3% | PC-3 prostate 79.8% | SK-MEL-5 melanoma 39.7% | UACC-62 melanoma 62% | LOX IMVI melanoma 54% | SK-MEL-28 melanoma 52.1%

CCCCC#Cc1c(I)n(C2OC(CO[Si](C)(C)C(C)(C)C)C3OC(C)(C)OC32)c(=O)n(C(=O)c2ccccc2)c1=O (stereo not given)
active: HCT-15 colon 8.46% | HT29 colon 0.292% | U251 CNS -33.2% | LOX IMVI melanoma -65.2% | SK-MEL-28 melanoma -42.9%
inactive: SNB-75 CNS 93.3% | SNB-19 CNS 72.3% | PC-3 prostate 43% | SK-MEL-5 melanoma 78.7% | UACC-62 melanoma 55.1%

O=C(Nc1ccc(Oc2cccc(Cl)c2)c(Cl)c1)c1cccnn1
inactive: HCT-15 colon 56.7% | HT29 colon 89.9% | SNB-75 CNS 77.7% | SNB-19 CNS 89.5% | U251 CNS 76.7% | PC-3 prostate 57.2% | SK-MEL-5 melanoma 83.8% | UACC-62 melanoma 74.7% | LOX IMVI melanoma 88.5% | SK-MEL-28 melanoma 99.4%

COc1ccc(CN2C(=O)OC(C)(COC(C)=O)C2=O)cc1 (stereo not given)
inactive: HCT-15 colon 102% | HT29 colon 107% | SNB-75 CNS 100% | SNB-19 CNS 102% | U251 CNS 104% | PC-3 prostate 101% | SK-MEL-5 melanoma 101% | UACC-62 melanoma 95.6% | LOX IMVI melanoma 100% | SK-MEL-28 melanoma 101%

COc1cc(/C=C2\C(=O)N(CCCOc3cc(O)c4c(=O)cc(-c5ccccc5)oc4c3)c3ccccc32)cc(OC)c1O
active: HT29 colon -16.1%
inactive: HCT-15 colon 42.4% | SNB-75 CNS 47.6% | SNB-19 CNS 80.6% | U251 CNS 60.9% | PC-3 prostate 67% | SK-MEL-5 melanoma 71.9% | UACC-62 melanoma 46.8% | LOX IMVI melanoma 58.8% | SK-MEL-28 melanoma 90.9%

COC12C=C/C(=C(/C(=O)OCc3cncnc3)C(=O)CCCCCCCCC3(OC)C=C/C(=C(/C(=O)OCc4cncnc4)C(=O)CCCCCCCC1)O3)O2
active: HCT-15 colon -49.1% | HT29 colon 1.94% | U251 CNS -36.5% | PC-3 prostate -55.1% | SK-MEL-5 melanoma -79.9% | UACC-62 melanoma -56.9% | LOX IMVI melanoma -61.8% | SK-MEL-28 melanoma -45%
inactive: SNB-75 CNS 22.4% | SNB-19 CNS 10.9%

C=CCN=c1sc(-c2ccc3ccccc3c2)cn1NC(=O)c1cc2ccc1CCc1ccc(cc1)CC2
inactive: HCT-15 colon 49.5% | HT29 colon 30.1% | SNB-75 CNS 53.3% | SNB-19 CNS 66.8% | U251 CNS 53.9% | PC-3 prostate 37.8% | UACC-62 melanoma 52.7% | LOX IMVI melanoma 59.9% | SK-MEL-28 melanoma 72.2%
active: SK-MEL-5 melanoma -10.1%
